Screening results from PubChem.
A selection: hits, their analogues and other compounds. The true share with any hit is near 7.8%.
Marburg entry inh – qHTS for inhibitors of binding or entry into cells for Marburg Virus; Marburg virus pseudotyped entry inhibition, cell reporter; Potency, µM (highest dose often 37.8 µM), usual class: inhibitors; 1.8% of 300,000 active; calls by dose curve; tested in HEK293 cells
Lassa entry inh – qHTS for Inhibitors of binding or entry into cells for Lassa Virus; Lassa virus pseudotype entry inhibition, cell reporter; Potency, µM (series often up to 37.9 µM), most hits filed as inhibitors; 1.2% of 300,000 active; AID 540256, 2011; calls by dose curve; tested in HEK293 cells; note: nearly all actives have a fitted effect of over 50% in size
HCV inhibitor – qHTS Assay for Inhibitors of Hepatitis C Virus (HCV); Huh7.5.1 HCVcc-Cre infection, luciferase reporter, 44 h; Potency, µM (top dose mostly 41.8 µM), actives largely listed as inhibitors; 3.4% of 340,000 active; active = well fitted inhibition curve with a large enough effect; inconclusive = small, poorly fitted or top-dose-only effect, or another doubt; inactive = no such curve, though single readings can be large or run the other way
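A cell-based infection assay in which seeded cells (1,000 per well) receive test compound after 4 h, are inoculated with HCVcc-Cre at approximately 0.5 moi, and are incubated 44 h before luminescence detection.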
Vaccinia Venus – qHTS for Stage-Specific Inhibitors of Vaccinia Orthopoxvirus: Venus Reporter Primary qHTS; Vaccinia virus Venus reporter expression, fluorescence; Potency, µM (series often up to 36.5 µM), usual class: inhibitors; 0.46% of 330,000 active; AID 720580, 2013; calls by dose curve; tested in A549 cells; note: nearly all actives have a fitted effect of over 30% in size
HCMV inh – qHTS Assay for inhibitors of the human cytomegalovirus (HCMV). HFF cells, HCMV-luciferase reporter, 72 h; stronger effect = lower value. activity change, negative = inhibition, % at 57.5 µM. 4.5% of 410,000 active. AID 1259415, 2018; in the data active = activity change below about -60%; inconclusive = no clear call, values can overlap the other calls; inactive = above about -39%
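Compounds were evaluated in HFFs infected with an HCMV luciferase reporter virus (MOI 1 PFU/cell). Luciferase in lysates collected 72 h post infection served as the replication measure.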
Vaccinia mCherry – qHTS for Stage-Specific Inhibitors of Vaccinia Orthopoxvirus: mCherry Reporter Primary qHTS. 0.63% of 310,000 active. Potency, µM (top dose mostly 36.5 µM), hits mostly inhibitors. Vaccinia virus mCherry reporter infection, fluorescence; calls by dose curve; tested in A549 cells; note: nearly all actives have a fitted effect of over 35% in size
Hits are given with their value; 0 = inactive; ? = inconclusive; - = no result shown; + = active, no number; ! = not active in a repeat.

SMILES	Marburg entry inh	Lassa entry inh	HCV inhibitor	Vaccinia Venus	HCMV inh	Vaccinia mCherry
Cc1cc(NC(=O)CSCC(=O)Nc2ccc(Cl)c(C(F)(F)F)c2)no1	0	0	0	0	0	0
O=C(O)CSc1cc(NS(=O)(=O)c2cccc([N+](=O)[O-])c2)c2ccccc2c1O	-	-	11µM	?	0	10µM
COc1ccc(NC(=O)c2ccc(-c3ccc([N+](=O)[O-])cc3)o2)cc1	?	0	0	0	-61	0
Brc1ccc(-c2csc(N3CCOCC3)n2)cc1	-	-	11.2µM	-	0	-
CCN(C(=O)CCNC(=O)Cn1cnc2ccccc2c1=O)c1cc(OC)ccc1OC	-	0	-	0	0	0
Cc1nn(C)cc1CNC(=O)c1cc2n(n1)C(C(F)(F)F)CC(c1cccs1)N2 (stereo not given)	0	?	?	0	?	0
CN(C)c1ccc(/C=C2\C(=O)/C(=C/c3ccc(N(C)C)cc3)c3ccccc32)cc1	-	-	-	0	-	0
CCOC(=O)c1[nH]c2ccc(F)cc2c1NC(=O)CN1CCN(C/C=C/c2ccccc2)CC1	?	?	10µM	?	0	-
O=C(NN=Cc1cc(=O)[nH]c(=O)[nH]1)c1ccncc1	0	0	0	0	-67.5	0
Cc1c(NC(=O)C(C)N2C(=O)c3ccccc3C2=O)c(=O)n(-c2ccccc2)n1C (stereo not given)	0	0	0	0	0	0
Cc1cc(NC(=O)CSc2ccc(F)cc2)no1	-	-	0	-	?	-
COC(=O)[C@@H]1C[C@H](NC(=O)c2cc(C(F)(F)F)ccc2Cl)CN1Cc1cccc(O)c1	-	-	-	0	-	0
COc1cc(OC)c(OC)cc1CN1CCN(Cc2cccc(F)c2)CC1	-	-	0	-	0	-
COc1c(-c2ccc(O)cc2)oc2cc(O)cc(O)c2c1=O	-	-	?	?	0	20µM
CCC(=O)N1CCc2cc(Br)cc(S(=O)(=O)CCC(=O)NCC3CCCO3)c21 (stereo not given)	?	0	0	0	-109	0
COc1cc(OC)c(C(=O)CCCCN2CCC3(CC2)NC(=O)NC3=O)cc1NS(=O)(=O)c1ccc(C(F)(F)F)cc1	-	-	-	0	-	0
Cc1nn2c(-c3cccc(NC(=O)c4ccccc4)c3)nnc2c2ccccc12	?	0	-	0	0	0
CN(Cc1ccccc1)[C@@H]1CC[C@@]23CCCN2C(=O)CCC[C@H]3[C@H]1Cc1ccccc1	-	-	-	-	0	-
CN(c1ccccc1)S(=O)(=O)c1ccc(C(=O)Nc2nnc(-c3ccco3)o2)cc1	?	0	?	0	-94.7	?
O=C(Cc1ccc(OCC2CCCCC2)cc1)NO	-	-	-	0	-	0
O=C(Nc1ccc(C(=O)N2CCCc3ccccc32)cc1)c1cccs1	11µM	0	0	0	0	0
COc1ccc(-c2nnc(SCC(=O)Nc3cccc(F)c3)s2)cc1	-	0	-	0	0	0
Cc1ccc(S(=O)(=O)NCCc2sc3nc(-c4ccccc4)nn3c2C)cc1C	-	0	-	?	?	0
Cc1c(NC(=O)C(C)N2C(=O)C3C4C=CC(C4)C3C2=O)c(=O)n(-c2ccccc2)n1C (stereo not given)	0	-	0	0	-66	0
O=c1ccc2ccccc2n1Cc1cccc(F)c1	-	-	0	-	-62	-
SMILES	Marburg entry inh	Lassa entry inh	HCV inhibitor	Vaccinia Venus	HCMV inh	Vaccinia mCherry
Cc1cc(NC(=O)CSc2nnc(-c3ccccc3)c(-c3ccccc3)n2)no1	?	?	?	0	-62.1	0
CCOC(=O)C1(CC2CCCCO2)CCN(Cc2cc3ccccc3[nH]2)CC1 (stereo not given)	?	10µM	?	?	0	2.5µM
COc1cc(OC)c(OC)cc1CN1CCN(Cc2ccc(C(F)(F)F)cc2)CC1	-	-	11µM	-	0	-
CCOC(=O)c1cc(-c2ccc(OC)c(S(=O)(=O)NC3CCCCC3)c2)on1	-	0	-	0	-69.5	0
COc1ccc(NC(=O)C2=C(C)Nc3nc(SCc4ccc(Cl)cc4)nn3C2c2cccc(OC)c2OC)cc1 (stereo not given)	-	0	-	0	?	0
NS(=O)(=O)c1ccc(CCNC(=O)CSc2ccc(Cl)cc2Cl)cc1	0	0	0	0	?	0
CCC12CN3CCN(CC(C3)/C1=N/NC(N)=O)C2	0	0	0	0	0	0
COc1cc(/C=C/C(=O)c2ccc3c(c2)OCCO3)cc(OC)c1OC	-	-	?	-	-99.5	-
Cc1ccc(CCNC(=O)c2cc3c(=O)n(C)c4ccccc4c3n2C)cc1	0	0	-	0	0	0
O=C(NC12CC3CC(CC(C3)C1)C2)c1ccc([N+](=O)[O-])o1	-	-	0	-	-69.8	-
CCCCn1c(SCN2C(=O)c3ccccc3C2=O)nc2cc(S(N)(=O)=O)ccc21	?	0	0	0	0	-
CC(=O)CCc1ccc(OCC(O)CNC2CCCc3ccccc32)cc1 (stereo not given)	?	0	?	0	-73	0
CNC(=O)c1sc(N2N=C3/C(=C/c4ccccc4)CCCC3C2c2ccccc2)nc1C (stereo not given)	?	?	10µM	-	0	-
COc1cc(NC(=O)c2cccc(C)c2)ccc1NC(=O)c1cc2ccccc2o1	-	-	?	8.9µM	-87	?
Cc1ccc(C2=NN(C(=O)CCl)C(c3ccco3)C2)o1 (stereo not given)	?	0	8.9µM	0	-100	0
Cn1c(=O)c2c(nc(NCC3CCCC(CN)C3)n2Cc2ccc(Cl)cc2Cl)n(C)c1=O (stereo not given)	-	-	11µM	-	-99	-
CCc1cccc(CC)c1NC(=S)NC(C)c1ccccc1 (stereo not given)	0	0	?	0	-72	0
COc1ccc(-c2csc(=Nc3ccccc3)n2CCO)cc1	?	0	13µM!	0	-62	0
COc1ccc2c(c1)-c1c(ssc1=S)C(C)(C)N2S(=O)(=O)c1ccc(C)cc1	?	?	?	?	0	?
CCOC(=O)N1CCN(c2nc(-c3ccc(Cl)cc3)cs2)CC1	0	0	?	0	?	0
O=C(N/N=C/c1ccc2c(c1)OCO2)c1cc(-c2ccccc2)nc2ccccc12	?	?	0	0	0	?
CCSc1nc2n(n1)C(c1ccc(Cl)cc1Cl)C(C(=O)Nc1ccccc1C)=C(C)N2 (stereo not given)	-	0	-	?	-91	?
CN(C)c1ccc(CN(C(=O)/C=C/c2ccco2)C2CCS(=O)(=O)C2)cc1 (stereo not given)	0	0	?	0	0	0
O=S(=O)(c1ccc(O)cc1)c1ccc(O)cc1	-	-	0	-	0	-
COc1ccc(N(C(=O)Cc2cccs2)C(C(=O)NC2CCCC2)c2ccncc2)cc1OC (stereo not given)	0	0	0	0	0	0
CCC(NC(=O)c1ccc2nc(Cc3ccc(OC)cc3)oc2c1)c1ccncc1 (stereo not given)	-	-	0	-	+	-
O=C(NCCO)c1cc2c([nH]c3ccccc32)c(-c2ccccc2)n1	0	0	?	0	0	?
